# TRPM1 prom inh – inhibitors of MITF-dependent TRPM1 promoter reporter, primary screen, cell-based, SK-MEL-5, single point, luciferase. inhibition, % at 12.5 µM. SK-MEL-5 TRPM1 promoter luciferase, 24 h. 330,000 compounds, 0.83% hits. AID 488899, 2010;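 active = mean inhibition across replicates of 60% or more, whatever share of single replicates reaches that level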
# TROY signal inh – inhibitors of TROY-driven NF-kB signaling, primary screen, Q293 LMP1-TROYcd cells, NF-kB luciferase, uHTS; Q293 LMP1-TROYcd NF-kB luciferase reporter, 4 h; inhibition, % at 10 µM; 360,000 compounds, 0.98% hits; AID 1347056, 2019;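 active = compounds whose plate-normalised and pattern-corrected inhibition of the luciferase reporter signal at the single screening dose is 50% or more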
# Shn3 3UTR inh – reduction of Shn3 3'UTR firefly luciferase signal, primary screen, Schnurri-3 inhibitor project, cell-based, Clone20 osteoblasts, set 2. AID 588674, 2011. inhibition, % at 12.5 µM. 360,000 compounds, 0.52% hits. Clone20 osteoblast Shn3 3'UTR firefly luciferase, 24 h;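 active = mean inhibition of at least 75% with every replicate also reaching 75%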;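 note: 0% = median of neutral control wells and 100% = pilot-screen positive control compound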
# Peg3 promoter – Peg3 promoter-driven luciferase inhibitors, primary screen, cell-based, HeLa, luciferase luminescence; HeLa PEG-Prom luciferase reporter, overnight; inhibition, % at 20 µM; 360,000 compounds, 1.7% hits;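 active = inhibition of at least 50% at 20 µM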
# TWEAK-Fn14 inh – inhibitors of TWEAK-Fn14 signaling, primary screen, luciferase reporter cells, uHTS; TWEAK-stimulated Fn14 reporter cells, luciferase luminescence, 8 h; inhibition, % at 10 µM; 360,000 compounds, 2% hits; AID 1159606, 2016; in the data active = inhibition above about 50%
# LMP1 NFkB inh – EBV LMP1-driven NF-kappaB luciferase reporter inhibitors, primary screen, cell-based, luminescence, single point | LMP1-induced NF-kappaB luciferase reporter cells | inhibition, % at 12.5 µM | 350,000 compounds, 0.69% hits | AID 504558, 2011; in the data active = inhibition above about 41%;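 note: 0% = neutral control wells and 100% = reference inhibitor control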
# Numbers without * were called inactive; ? = inconclusive; . = no result shown; ! = a repeat was not active. This is a sample that favours compounds with a hit; in the whole collection about 4.1% have one here.
SMILES,TRPM1 prom inh,TROY signal inh,Shn3 3UTR inh,Peg3 promoter,TWEAK-Fn14 inh,LMP1 NFkB inh
CCCCn1nnnc1C(c1cc2ccccc2o1)N(C)Cc1ccc(Cl)cc1 (stereo not drawn),.,16,.,.,8,.
O=C(CSc1nnc(SCc2cccc3ccccc23)s1)N/N=C/c1c[nH]c2ccccc12,10,-15,5,-43,56*,-18
Cn1ccnc1/C(=N\NC(=O)c1ccccc1)c1cccc([N+](=O)[O-])c1,-12,-19,4,1,-20,7
Cn1c2ccccc2c(=O)c2c(=O)n(C3CCCCC3)c(-c3ccco3)nc21,70*,-31,2,0,-40,-3
O=C(N/N=C/c1ccccn1)c1cc(-c2ccc(Br)cc2)nc2ccccc12,66*,-5,55,75*,100*,3
CCN(C(=O)COC(=O)/C=C/c1c(C)nn(-c2ccccc2)c1C)c1c(N)n(Cc2ccccc2)c(=O)[nH]c1=O,6,9,9,6,8,3
CN(C)c1ccc(C=c2c3ccccc3n3c2cc(-c2ccc(Cl)cc2)[n+]3C)cc1,97*,62*,?,61*,54*,22
CC(=O)n1c(=O)oc2ccccc21,-9,-3,3,-3,-10,-17
Cc1cccc(Nc2nc(Cl)ncc2F)c1C,-10,-3,-6,0,2,53*
COc1cc(OC)c(C2NC(=O)CCC2[N+](=O)[O-])cc1OC (stereo not drawn),-13,1,14,-1,2,5
c1ccc(-c2cn3c4c(sc3n2)CCCC4)cc1,-4,72*,9,53*!,89*,50*
CCOC(=O)c1cc(-c2ccccc2)nn1Cc1cc(C)no1,-86,-46,-40,-223,-22,-16
COc1ccc(C(CCN2CCCC2)c2c(OC)cc(OC)c3c(-c4ccccc4)cc(=O)oc23)cc1 (stereo not drawn),67*,-4,-2,8,-5,-27
O=C(Nc1ccc(S(=O)(=O)N2CCOCC2)cc1)c1ccc([N+](=O)[O-])o1,47,-1,27,101*,18,-53
CCCC(=O)NC(c1cccs1)c1cc([N+](=O)[O-])c2cccnc2c1O (stereo not drawn),5,0,21,54*,11,2
COc1ccc(C(=O)c2sc3nc(-c4ccccc4)ccc3c2N)cc1,-9,-29,-2,-23,2,-10
CC(C)N1CCc2c(sc(NC(=O)c3cc(-c4cccs4)nc4ccccc34)c2C(N)=O)C1,3,-6,15,78*,-14,-3
COC(=O)N1C(=O)[C@@](c2ccccc2)(C2CCCC2)N1C(=O)OC,30,42,-3,50*,71*,0
CN(C)S(=O)(=O)c1ccc(C(=O)NCC(=O)N/N=C/c2ccccc2Cl)cc1,-11,-30,10,-10,0,10
Cc1cc(Cl)c(C)c(S(=O)(=O)Oc2ccccc2NC(=O)CCC(=O)O)c1Cl,-2,-14,0,7,-13,-1
O=c1nc2n(c3ncccc13)CCCCC2,6,-15,5,15,8,3
COc1ccc(-c2cc(C(=O)N3CCN(c4ccccc4OC)CC3)no2)cc1,5,7,28,1,50,3
CC(C)(C)c1nc(NCCN2CCOCC2)c2nnn(Cc3ccccc3Cl)c2n1,22,27,84*,21,10,8
COc1ccc(-n2nc3c(N4CCC(C(=O)NCCc5ccco5)CC4)nnc(C)c3c2C)cc1,38,6,9,10,-15,1
CC(NC(=S)NCCN1CCOCC1)C12CC3CC(CC(C3)C1)C2 (stereo not drawn),-9,8,19,2,1,8
SMILES,TRPM1 prom inh,TROY signal inh,Shn3 3UTR inh,Peg3 promoter,TWEAK-Fn14 inh,LMP1 NFkB inh
O=C(Nc1ccc(CN2CCOCC2)cc1)c1ccc(-c2ccc(Br)cc2)o1,0,53*,11,7,28,-1
CCN1C(=O)c2ccc(C(=O)Nc3cccc(C(=O)O)c3)cc2C1=O,7,-53,-2,1,5,-13
CCCn1c(=S)[nH]c2cc(C(=O)N3CCCC(C(=O)OCC)C3)ccc2c1=O (stereo not drawn),17,16,39,24,55*,-18
CCOC(=O)c1c(-c2ccco2)csc1NC(=O)COC(=O)c1cnc(C)cn1,5,22,1,15,-12,-1
C=CCC[C@@H](Cc1ccc(F)cc1)C(=O)OC[C@@H](NC(=O)[C@H](CC=C)CC(=O)N(CCO)Cc1ccccc1)c1ccccc1,8,13,-26,32,56*,9
CCN(CC)S(=O)(=O)c1ccc(C(=O)Nc2ccc(Cc3ccncc3)cc2)cc1,23,38,68,24,58*,13
O=C(CC1CCC1)NC(c1ccccc1)c1ccccc1,-8,8,4,7,17,-7
COc1ccc(CN2CCOCC2)cc1Br,12,11,23,7,-8,1
O=C(NC1CCCC1)C(c1ccc(F)cc1)N(Cc1ccc(Cl)cc1)C(=O)CCl (stereo not drawn),32,11,-3,62*,6,5
COc1ccc(-c2csc3ncnc(N4CCN(S(=O)(=O)c5cccc(C(F)(F)F)c5)CC4)c23)cc1,-13,-6,18,-9,1,-9
O=C(N/N=C/c1coc2ccccc2c1=O)c1cc(O)cc(O)c1,-1,13,-6,1,12,-6
CN(Cc1c(C(=O)N/N=C/c2ccccc2O)nnn1-c1nonc1N)C1CCCCC1,.,3,83,59*,-21,27
Cc1ccc(S(=O)(=O)/N=C2\C=C(Nc3ccc(O)cc3)C(=O)c3ccccc32)cc1,99*,43,97*,105*,101*,88*
Nc1ccc(C#Cc2ccc3sc4ccccc4c(=O)c3c2)cc1,-63,-74,-145,-409,-14,6
COc1cccc(C(NC(C)=O)c2ccc3cccnc3c2O)c1 (stereo not drawn),84*,10,83,47,15,50*
COc1ccc(OCc2cccc(C(=O)Nn3cc([N+](=O)[O-])cn3)c2)cc1,60,-26,-26,-135,-8,83*
COc1ccc2cc(C(=O)NC3CCCCC3)c(=O)oc2c1,-66,-64,-1,-192,-18,81*
Cc1cc(C)c(NC(=O)COC(=O)c2ccncc2)c(C)c1,-1,-7,-33,4,1,1
CN(CCOc1ccccc1)C(=O)c1ccc2c(c1)OCO2,-68,-42,-12,-138,-2,-13
